Measurements from PubChem BioAssay AID2642 (Johns Hopkins Ion Channel Center, 2010).
About 3,900 (1.3%) of roughly 310,000 compounds were called active.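 How the source made its calls: active means compounds whose thallium flux B-score, printed positive for inhibition, exceeds three library SD while starting fluorescence stays within three; inactive means the rest.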 This excerpt belongs to a sample that is enriched for actives.

Biological target: Potassium voltage-gated channel subfamily KQT member 1 (Homo sapiens) (UniProt P51787)
Sequence (P51787 whole entry, looked up): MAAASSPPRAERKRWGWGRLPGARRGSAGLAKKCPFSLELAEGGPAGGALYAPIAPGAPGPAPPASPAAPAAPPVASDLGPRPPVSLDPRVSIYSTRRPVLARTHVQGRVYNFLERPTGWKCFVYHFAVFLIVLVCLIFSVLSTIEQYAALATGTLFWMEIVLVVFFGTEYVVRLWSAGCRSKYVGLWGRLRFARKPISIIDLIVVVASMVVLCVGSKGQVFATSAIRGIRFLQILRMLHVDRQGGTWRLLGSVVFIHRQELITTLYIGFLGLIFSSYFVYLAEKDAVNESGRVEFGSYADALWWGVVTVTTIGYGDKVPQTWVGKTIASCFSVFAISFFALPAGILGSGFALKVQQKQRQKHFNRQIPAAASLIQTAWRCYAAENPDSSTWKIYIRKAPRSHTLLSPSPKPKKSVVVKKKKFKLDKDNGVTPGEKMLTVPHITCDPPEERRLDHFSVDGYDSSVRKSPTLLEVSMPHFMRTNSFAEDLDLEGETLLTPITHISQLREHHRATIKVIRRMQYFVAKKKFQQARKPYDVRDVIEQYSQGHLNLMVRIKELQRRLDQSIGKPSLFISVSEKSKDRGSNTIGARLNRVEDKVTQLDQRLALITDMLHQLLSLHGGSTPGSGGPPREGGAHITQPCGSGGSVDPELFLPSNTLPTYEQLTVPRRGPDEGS
Test: KCNQ1 potassium current blockers – cell-based, thallium flux, high-throughput, primary screen (AID 2642);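 further: channel opened by potassium depolarization with thallium stimulus after 20 min compound exposure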
Conditions: CHO-K1 KCNQ1, FluxOR thallium flux fluorescence, at 10 µM; hits give high values

SMILES | B-score
CCCCCCCCCCCCN1C(=O)CSC1c1cccnc1 (stereo not drawn) | 9 (active)
COc1ccc(-c2csc3ncnc(Oc4ccc5c(C)cc(=O)oc5c4)c23)cc1 | inactive
CCOc1ccc(NC(=O)COc2ccc(C(=O)N3CCC(C(N)=O)CC3)cc2OC)cc1 | inactive
Cc1csc(NC(=O)C2=COCCO2)n1 | inactive
CS(=O)(=O)N(CC(=O)Nc1ccc(F)cc1)C1CCCCC1 | inactive
CCN(CC)CCN(C(=O)c1ccc(N2C(=O)CCC2=O)cc1)c1nc2cc3c(cc2s1)OCO3 | inactive
CCC(O)C1CCN(Cc2cn(-c3ccc(OC)cc3)nc2-c2cccc(F)c2)CC1 (stereo not drawn) | inactive
CCc1noc(C)c1C(=O)Nc1nc2ccc(OC)cc2s1 | inactive
N#Cc1c(/N=C/N2CCCC2)oc(-c2ccccc2)c1-c1ccccc1 | 7 (active)
Cc1cccc(NC(=O)c2cccnc2Cl)n1 | inactive
COc1ccc(N(CC(=O)Nc2ccc(F)c(F)c2)S(=O)(=O)c2c(C)[nH]c(=O)[nH]c2=O)cc1 | inactive
CCN(CC(=O)Nc1c(F)cccc1F)C(=O)c1ccc(Sc2nncn2C)c([N+](=O)[O-])c1 | inactive
Cc1ccc2c(c1)N(CC(=O)NCC1CCCO1)C(=O)CO2 (stereo not drawn) | inactive
O=C(O)c1ccc(N/N=C/c2cn(-c3ccccc3)nc2-c2cccs2)cc1 | inactive
COc1ccc(OC)c2[nH]c(=O)c(CCNC(=O)C(=O)c3c[nH]c4ccccc34)cc12 | inactive
Cc1c(OC(C)C(=O)NCC2CCC(C(=O)O)CC2)ccc2c1oc(=O)c1ccccc12 (stereo not drawn) | inactive
COC(=O)c1cc(NC(=O)c2cccnc2)ccc1N1CCOCC1 | inactive
CCc1ccccc1NC(=O)c1ccc2snnc2c1 | inactive
Cc1cccc(NC(=S)Nc2ccc(Br)cc2)c1 | 6 (active)
C=CCC1(CC=C)CCCN1C(=O)CC1C(=O)NCCN1Cc1ccccc1OC (stereo not drawn) | inactive
COc1ccc(CNc2ccc3c(c2)CCC3)cc1OC | inactive
COc1cnc(-c2ccccn2)nc1Oc1ccc(C(C)(C)C)cc1 | inactive
Cc1cccc(CSc2ccc(-c3cccs3)nn2)c1 | 7 (active)
Cc1oc2c(F)c(F)c(F)c(F)c2c1S(=O)(=O)Nc1cccc(C(F)(F)F)c1 | 12 (active)
COc1ccc(C2CC(c3cccs3)=NN2c2ccc(F)cc2)cc1OC (stereo not drawn) | inactive
COc1ccc(Nc2ncnc3sc(C)cc23)cc1 | inactive

SMILES | B-score
COc1ccc2c(c1)c(=O)c(C(=O)c1ccc(Cl)cc1)cn2CC(=O)Nc1ccc(F)cc1 | inactive
CC[n+]1cc(C)ccc1/C=C/c1ccc(N(C)C)cc1 | 14 (active)
CN(Cc1ccccc1)C(=O)COC(=O)c1ccccc1Nc1ccccc1 | inactive
CCc1ccc2c(c1)C1(NN=C(c3ccccc3)S1)C(=O)N2 (stereo not drawn) | 11 (active)
CCc1nnc(NC(=O)CSc2nnc(Cc3ccccc3)n2-c2ccc(OC)cc2)s1 | 11 (active)
CCCC(=O)N1CCN(c2nnc(-c3ccc(C)cc3)c3ccccc23)CC1 | 7 (active)
Cc1c(Cl)cccc1NC(=O)[C@@]1(CC(=O)O)CC(/C=C/c2ccccc2)=NO1 | inactive
COC(=O)c1ccc(CN2CCCC(C(=O)Nc3cccc(-n4cnnn4)c3)C2)cc1 (stereo not drawn) | inactive
CC1c2nc3ccccc3n2C(CC(=O)NCCCN2CCOCC2)C(=O)N1Cc1ccccc1 (stereo not drawn) | inactive
Cc1cc(Cl)ccc1NC(=S)NCCCN1CCCC1=O | inactive
Cc1cc(CNC(=O)c2cccc([N+](=O)[O-])c2)c2ccccc2n1 | inactive
CCSc1nsc(NC(=O)Nc2ccccc2OC)n1 | inactive
COc1ccc(-c2cc(C(=O)Nc3ccccc3O)c3ccccc3n2)cc1 | inactive
Cc1cccc(Nc2ccccc2C(=O)NCc2ccco2)c1C | 9 (active)
COc1ccccc1CNC(=O)COn1nnc2ccc(S(=O)(=O)N3CCOCC3)cc21 | inactive
Cc1cc(=O)oc2cc(OCC(=O)N3CCN(c4ccc(F)cc4)CC3)c(Cl)cc12 | inactive
NC(=O)C1CCN(C(=O)CC2C(=O)NCCN2Cc2cccc(Oc3ccccc3)c2)CC1 (stereo not drawn) | inactive
NS(=O)(=O)c1cc2c(cc1Cl)NC(C(Cl)Cl)NS2(=O)=O (stereo not drawn) | inactive
CCCCCCCCn1c2c(c(=N)c3c1CCC3)CCCC2 | 10 (active)
COc1ccc(S(=O)(=O)N2CCCC(C(=O)NCCCn3ccnc3)C2)cc1OC (stereo not drawn) | inactive
CC(C)CCNC(=O)Cn1c(=O)oc2cc(S(=O)(=O)N3CC(C)CC(C)C3)ccc21 (stereo not drawn) | inactive
COc1ccc(CN(C)C(C)C(=O)NC2CCCc3ccccc32)cc1 (stereo not drawn) | inactive
COc1ccc(S(=O)(=O)N2CCN(C)CC2)c(C)c1 | inactive
COc1ccc2[nH]c(=O)c(C3c4cc(OC)c(OC)cc4CCN3C(=O)c3ccco3)cc2c1 (stereo not drawn) | inactive
Cc1nc(N2CCN(c3ccccn3)CC2)c2c(C)c(C(=O)Nc3ccc(F)cc3)sc2n1 | 10 (active)
COc1cccc(NC(=O)CN(C)C(=O)CSCc2nc3scc(-c4cccs4)c3c(=O)[nH]2)c1 | inactive

SMILES | B-score
COC(=O)[C@@H](Cc1ccccc1)NC(=O)NCCc1ccccc1 | inactive
COc1ccc(S(=O)(=O)/N=C2\C=C(NS(=O)(=O)c3ccccc3)C(=O)c3ccccc32)cc1 | 6 (active)
COc1ccc(CC(NC(C)=O)C(=O)NC2CCN(C(=O)c3ccc(Cl)cc3)CC2)cc1 (stereo not drawn) | inactive
CSc1nccc(NC(=O)c2ccc(C(C)(C)C)cc2)n1 | 7 (active)
CCOC(=O)CCc1c(C)c(C#N)c2[nH]c3ccccc3n2c1=O | inactive
CCCOc1ccc(C(=O)C(CCC(CNCC)C(=O)c2ccc(OCCC)cc2)CNCC)cc1 (stereo not drawn) | 6 (active)
CC(C)C(=O)Nc1ccc2c(c1)oc1ccccc12 | inactive
C=CCOC(=O)C1=C(C)OC(N)=C(C#N)C1c1ccc(F)cc1 (stereo not drawn) | inactive
NC(=O)c1cc(-c2cccnc2)nc2ccc(Br)cc12 | inactive
COc1ccc(NC(=O)CSc2nncc(=O)n2N)cc1OC | inactive
O=C(CS(=O)(=O)c1cn(Cc2ccc(Cl)cc2)c2ccccc12)N1CCOCC1 | inactive
CS(=O)(=O)N1CCc2nc(-c3ccccc3)sc2C1 | inactive
O=C(c1ccccc1)N1N=C(c2ccccc2O)CC1c1ccc(Br)cc1 (stereo not drawn) | inactive
COc1ccc(C)cc1NC(=O)NCCCCc1ccccc1 | inactive
CCc1nnc(NC(=O)CCCSc2nc3ccccc3[nH]2)s1 | inactive
COc1ccc(NC(=O)CN2C(=O)COc3ccc(S(=O)(=O)N4CCOCC4)cc32)c(OC)c1 | inactive
CCc1noc(C)c1C(=O)Oc1ccc(N(C)S(=O)(=O)c2ccc(C)c(C)c2)cc1 | 9 (active)
COc1cc(/C=C(\C#N)c2nc3c(s2)CC(C)CC3)ccc1O (stereo not drawn) | inactive
COc1cccc(/C=N/NC(=O)c2[nH]nc3c2CCc2ccccc2-3)c1O | inactive
C=CCN1CN(S(=O)(=O)c2ccc(OC)cc2)c2nc3ccccc3nc21 | inactive
CC(=O)N/C(=C/c1ccc(Cl)cc1)C(=O)NCCc1c[nH]c2ccccc12 | inactive
CCCCn1ccnc1C(=O)c1cccc(S(=O)(=O)N2c3ccccc3CC2C)c1 (stereo not drawn) | 6 (active)
CCOn1c(SC(C)C)nc2ccccc2c1=O | inactive
CCn1cnc2scc(-c3ccc(C)c(C)c3)c2c1=O | inactive
O=S(=O)(c1cccc2nonc12)N1CCN(c2cccc(Cl)c2)CC1 | inactive
CCc1ccc(CN(C)C(=O)C2CCC(=O)N(Cc3cccc(OC)c3)C2)nc1 (stereo not drawn) | inactive

SMILES | B-score
COc1ccc(-c2oc(/N=C/N3CCCC3)c(C#N)c2-c2ccc(OC)cc2)cc1 | inactive
Cc1cc(-c2ccc(C)c(S(=O)(=O)Nc3ccc(S(N)(=O)=O)cc3)c2)on1 | inactive
O=c1onc(-c2c(F)cccc2F)n1-c1ccccc1Cl | inactive
COC(=O)c1cc(NC(=O)c2cc(C(C)(C)C)nn2Cc2cccc(C)c2)ccc1N1CCOCC1 | 6 (active)
CCc1ccc(NC(=O)COC(=O)c2cccs2)cc1 | inactive
CC(NC(=O)COC(=O)c1ccc2c(c1)OCO2)c1ccccc1 (stereo not drawn) | inactive
COc1ccc(C2CC(c3cccs3)=NN2c2ccccc2)cc1 (stereo not drawn) | inactive
CCCCS(=O)c1snnc1C (stereo not drawn) | inactive
Cc1cc(C)cc(OCC(=O)Nc2ccc(S(=O)(=O)Nc3ccccn3)cc2)c1 | inactive
CCc1ccc(NC(=O)CCNS(=O)(=O)c2cccs2)cc1 | inactive
Cc1cnc(C(=O)OCC(=O)NCCCc2ccccc2)cn1 | inactive
CC1=C(C(N)=O)C(c2sccc2C)n2nnnc2N1 (stereo not drawn) | inactive
CCOc1ccc(CN2CCN(Cc3c[nH]c4ccccc34)CC2)cc1 | 12 (active)
CCCCN(C)CCCNC(=O)c1cc(-c2cccs2)nc2ccccc12 | inactive
Clc1ccc(CSc2nnc3c(n2)[nH]c2ccccc23)cc1 | inactive
Cc1ccccc1NC(=O)NCc1ccco1 | inactive
CN(C(=O)CCNC(=O)Cn1ccc2ccccc2c1=O)c1ccc(Br)cc1 | inactive
CC(=O)NCCC(=O)Nc1nc(-c2ccc3c(c2)OCCO3)cs1 | inactive
Cc1cc(C)n(-c2nnc(C)n2NC(=O)c2cccc(Cl)c2)n1 | inactive
COc1cccc(-c2cnc(OC(C)(C)C)nc2OC(C)(C)C)c1 | 8 (active)
CCc1cc(=O)oc2cc(C)cc(OCC(=O)N3CCC[C@@H]3C(=O)O)c12 | inactive
Cc1c(NS(=O)(=O)c2ccc(NC3CCCC3)c([N+](=O)[O-])c2)c(=O)n(-c2ccccc2)n1C | inactive
CC(C)OCCCNc1ncnc2c1[nH]c1ccc(F)cc12 | 9 (active)
CCn1ccnc1CN(C)C(=O)c1cc(COc2ccc(-n3cncn3)cc2)on1 | inactive
COCc1c(C(=O)OCc2c(C)noc2C)oc2ccccc12 | inactive
